Compound activity: PubChem, National Center for Advancing Translational Sciences (NCATS)
Sampled rows, rich in hits. Any-hit rate of the full collection: about 3%.
Tb PYK inh: qHTS of Trypanosoma Brucei Inhibitors; TbPYK enzyme, Kinase-Glo Plus ATP luminescence, 45 min; Potency, µM (doses to about 76.8 µM), usual class: inhibitors; 0.12% of 410,000 active; AID 624173, 2012; note: nearly all actives have a fitted effect of over 50% in size
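Luminescence from Kinase-Glo Plus, added after a 45-minute room-temperature reaction, served as the end-point read-out. The enzyme and substrate were preincubated with compound before ADP (130 uM final) initiated turnover. Concentration-effect curves came from normalized qHTS data.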
Sm TGR block: qHTS Assay for the Inhibitors of Schistosoma Mansoni Peroxiredoxins. Schistosoma mansoni thioredoxin glutathione reductase (TGR), Q962Y6. purified TGR, DTNB reduction, TNB absorbance 405 nm. Potency, µM (doses to about 114 µM), most hits filed as inhibitors. 3% of 360,000 active; note: nearly all actives have a fitted effect of over 60% in size
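First, TGR (20 nM dispensed) and NADPH were mixed with compound. Second, a 15 min room-temperature incubation followed. Third, further NADPH and then DTNB were added to start the reaction. Finally, TNB absorbance was monitored kinetically.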
LmPK inhibitor: qHTS Assay for Inhibitors of Leishmania Mexicana Pyruvate Kinase (LmPK); purified LmPK, Kinase-Glo ATP luminescence, 1 h; Q27686; AID 1721, 2009; Potency, µM (series often up to 57.5 µM), hits mostly inhibitors; 0.37% of 290,000 active
Target sequence (Q27686 whole entry, looked up): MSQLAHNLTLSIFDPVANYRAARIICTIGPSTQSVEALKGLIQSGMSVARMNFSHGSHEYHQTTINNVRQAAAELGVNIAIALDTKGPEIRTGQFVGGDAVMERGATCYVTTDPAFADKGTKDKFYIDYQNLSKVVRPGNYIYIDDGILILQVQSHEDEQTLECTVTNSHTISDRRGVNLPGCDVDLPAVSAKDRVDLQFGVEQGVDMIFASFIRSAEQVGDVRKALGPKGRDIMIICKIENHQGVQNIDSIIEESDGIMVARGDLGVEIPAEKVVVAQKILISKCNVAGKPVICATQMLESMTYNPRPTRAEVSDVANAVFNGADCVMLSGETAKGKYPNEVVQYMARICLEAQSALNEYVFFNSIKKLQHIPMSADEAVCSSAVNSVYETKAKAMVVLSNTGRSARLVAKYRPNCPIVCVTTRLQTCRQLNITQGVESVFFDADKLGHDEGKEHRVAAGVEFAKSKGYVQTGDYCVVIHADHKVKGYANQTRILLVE
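Kinase-Glo luminescence read after 1 h RT reaction of 0.1 nM LmPK with 0.5 mM PEP and 0.1 mM ADP. Activity scaled between uninhibited and enzyme-free controls.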
RE007 growth inh: qHTS Assay for Inhibitors of the HIV-1 protein Vpr. 0.21% of 360,000 active. Potency, µM (titrated, usually from 92.2 µM), usual class: inhibitors. S. pombe RE007 Vpr strain, BacTiter-Glo ATP luminescence, 24 h; active = well fitted falling curve with a large enough effect; inconclusive = small, poorly fitted or top-dose-only effect; inactive = no such curve, though single readings can be large or run the other way; note: nearly all actives have a fitted effect of over 50% in size
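Fission yeast strain RE007, carrying one chromosomally integrated HIV-1 vpr copy, was seeded at OD 0.01 in PMG+AL medium with 23 nL pinned compound. After 24 h at 30 °C and 99% humidity, viability was read by BacTiter-Glo luminescence.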
Hits are given with their value; n = inactive; u = inconclusive; x = no result given; [ ] = another dose, or the depositor's remark. Unless noted, calls come from the whole dose curve; as a rule, active = well fitted curve in the direction sought with a large enough effect; inconclusive = small, poorly fitted or top-dose-only effect, or another doubt; inactive = no such curve, though single readings can be large; an effect the other way counts as inactive or inconclusive.

SMILES	Tb PYK inh	Sm TGR block	LmPK inhibitor	RE007 growth inh
Cc1cc(C)cc(N2C(=O)NC(=O)/C(=C\C=C\c3ccco3)C2=O)c1	n	u	n	n
O=C1CC(Sc2nnnn2-c2ccccc2)C(=O)N1c1cccc(Cl)c1 (stereo not drawn)	u	2.8µM	n	7.1µM
CCCCc1c(-c2cccc(Br)c2)ncn1CCc1ccccc1OC	n	x	x	u
COc1cccc(-c2nc(CS(=O)CC(=O)NC(C)CCc3ccccc3)c(C)o2)c1 (stereo not drawn)	n	10µM	n	n
Cc1ccc(/C=c2\sc3nc(-c4ccccc4Br)nn3c2=O)o1	n	44.7µM	n	n
Cc1ccc(S(=O)(=O)NCC(Nc2cccc(Cl)c2)c2ccccc2)cc1 (stereo not drawn)	n	u	x	x
CN(C)CCCNC(=S)N(CCN(C)C)Cc1cc2cc3c(cc2[nH]c1=O)OCCO3	n	44.7µM	n	n
CC(C)CC(c1nnnn1Cc1ccco1)N1CCN(c2cccc(Cl)c2)CC1 (stereo not drawn)	n	n	n	n
Cc1ccc(NC(=O)CCS(=O)(=O)c2cccc3nonc23)c(C)c1	n	n	x	x
CCCCN(C)CCNC(=O)c1cn(C)c(=O)c2c1c1ccccc1n2C	n	44.7µM	n	n
COc1c(C)cc(Br)cc1C(=O)NC(=S)Nc1ccc(Cl)c(C(=O)O)c1	n	n	n	n
NNC(=S)Nc1ccc(S(=O)(=O)N2CCOCC2)cc1	n	n	n	n
Cc1c(CC(=O)N2CCCCC2)c(=O)oc2cc3occ(C(C)(C)C)c3cc12	n	n	x	x
COCCn1c(SCC(=O)Nc2cc(Cl)ccc2OC)nc2c([nH]c3ccccc32)c1=O	n	n	x	x
Cc1ccc(NC(=O)c2ccccc2)s1	n	n	u	n
O=C(O)CCC(=O)c1ccc(-c2ccccc2)cc1	n	n	n	n[18.4 µM]
c1ccc(C2[C@H]3CN(CC4CCCCC4)[C@H](c4ccccc4)C34CC2(c2cccnc2)C4)cc1 (stereo partly drawn)	n	44.7µM	n	n
O=C(c1ccc(F)cc1)n1nc(-c2cccnc2)nc1NCc1ccc(F)cc1	n	n	x	x
COc1ccc2[nH]c(S(=O)Cc3ncc(C)c(OC)c3C)nc2n1 (stereo not drawn)	n	x	x	x
Oc1c(C(c2ccccn2)N2CCC(Cc3ccccc3)CC2)cc(Cl)c2cccnc12 (stereo not drawn)	n	3.5µM	n	u
CCCN(C)C[C@@H]1OCc2cnnn2CCCC(=O)N([C@H](C)CO)C[C@H]1C	n	x	x	n
COC(=O)C1=C(C)N(Cc2ccccc2)C(=S)N[C@H]1c1ccc(Br)cc1	n	n	n	n
CCOC(=O)COc1ccc(/C=C2\C(=O)NC(=S)N(c3ccc(OC)cc3)C2=O)cc1OC	u	14µM	n	n
O=c1ccc(=O)n(-c2ccccc2)[nH]1	n	5µM	n	n
Cc1ccc(S(=O)(=O)N2CCN(C(=O)/C=C/c3ccco3)CC2)cc1	n	50µM	n	n
SMILES	Tb PYK inh	Sm TGR block	LmPK inhibitor	RE007 growth inh
CCC[C@]1(CCc2ccccc2)CC(O)=C([C@H](CC)c2cccc(NS(=O)(=O)c3ccc(C(F)(F)F)cn3)c2)C(=O)O1	n	x	x	x
CCC(=O)OCOc1ccc(/C=C2/CCC(CN(C)C)C2=O)cc1 (stereo not drawn)	n	x	x	8.9µM
Cc1ccc(S(=O)(=O)NCC(=O)OCC(=O)NCCc2ccccc2)cc1	n	n	x	n
CC1=NOC2(C1)N(C)c1ccccc1C2(C)C (stereo not drawn)	n	n	n	n
Cc1ccccc1NC(=S)NNC(=O)c1ccncc1	n	x	n	n
O=C(NCCc1ccc(Cl)cc1)c1ccc(CS(=O)Cc2cccc(Cl)c2)o1 (stereo not drawn)	n	u	x	x
C=Cc1ccc(CSc2nc(-c3ccc(C)cc3)nc3c2Cc2c(CO)cnc(C)c2O3)cc1	n	n	x	x
CCOc1ccc(CN2CCNC(=O)C2CC(=O)NCCC2=CCCCC2)cc1 (stereo not drawn)	n	n	n	n
Cc1cccc(NC(=O)CN2C(=O)N/C(=C\c3ccc(-c4cccc(C(=O)O)c4)o3)C2=O)c1	n	56µM	n	n
Cc1cccc(C)c1NC(=O)[C@H](C)N	n	x	x	x
CCOC(=O)C1CCCN(C(=O)CCc2nnc(-c3ccc(C(C)=O)s3)o2)C1 (stereo not drawn)	n	16µM	n	n
O=C(CCc1nnc(Cc2ccc3c(c2)OCO3)o1)NC(c1ccccn1)C(F)(F)F (stereo not drawn)	n	32µM	n	n
CN1/C(=C/C2CC(=O)N(c3ccc([N+](=O)[O-])cc3)C2=O)C(C)(C)c2ccccc21 (stereo not drawn)	n	13µM	n	n
C[C@H]1CN([C@@H](C)CO)C(=O)CCCn2nncc2CO[C@@H]1CN(C)Cc1cccc(C(=O)O)c1	n	x	x	n
CCC1CCCCN1CC(=O)c1c(C)[nH]c2cc(C)ccc12 (stereo not drawn)	n	45µM	n	n
COc1cc(OC)c(NC(=O)c2nn(C)c3c2COc2ccccc2-3)cc1Cl	n	0.71µM	x	x
COc1ccc(NC(=O)/C=C/c2ccc(Br)o2)cn1	n	11µM	n	n
CC(C)C[C@H](NC(=O)CNC(=O)c1cc(Cl)ccc1Cl)B(O)O	n	x	x	x
CCSc1nc(O)c(C2OC(=O)c3c2ccc(OC)c3OC)c(=O)n1-c1ccccc1 (stereo not drawn)	n	7.08µM	n	n
COc1ccc2c(c1)c(=O)c(C(=O)c1ccc(C)cc1)cn2Cc1ccccc1F	n	n	x	x
COc1ccc(N=C2S/C(=C\c3ccc(N4CCOCC4)o3)C(=O)N2CCc2c[nH]c3ccccc23)cc1	x	13µM	n	x
Cc1ccc(N2CSC3=C(C#N)C(c4cccs4)CC(=O)N3C2)cc1 (stereo not drawn)	u	n	n	n
COC(=O)c1ccccc1NC(=O)c1nc(S(=O)(=O)Cc2ccccc2)ncc1Cl	n	2.8µM	n	n
CCOc1ccc(NC(=O)CSC2=Nc3ccccc3C3=NC(CC(=O)NCc4ccc5c(c4)OCO5)C(=O)N23)cc1 (stereo not drawn)	n	n	x	x
COC(=O)c1cscc1S(=O)(=O)Cc1ccccc1	n	10µM	n	n
SMILES	Tb PYK inh	Sm TGR block	LmPK inhibitor	RE007 growth inh
Cc1ccc(-c2nc(-c3ccccn3)no2)cc1Cl	n	n	14µM	u
COc1cccc(C(=O)NC(=S)Nc2ccc(Cl)c(C(=O)O)c2)c1	n	32µM	n	n
COc1ccc(OC)c(CNc2ncnc3c2nc2n3CCCC2)c1	n	n	x	x
CCOc1ccccc1N1CSC2=C(C#N)C(c3c(OC)ccc4ccccc34)CC(=O)N2C1 (stereo not drawn)	3.5µM	13µM	n	n
CCN(CC)C(=O)c1sc2c(c1C)c(=O)n(CCc1ccccc1)c(=O)n2Cc1ccc(C)cc1	n	n	x	x
c1coc(C2Nc3cccc4cccc(c34)N2)c1	x	7.9µM	n	x
Cc1ccc(/C=c2\sc3nc(-c4ccco4)nn3c2=O)o1	n	8.91µM	n	n
COc1ccc(Cn2nnc3c(=O)[nH]c(C4CCN(C(=O)c5ccc(C)cc5)CC4)nc32)cc1OC	n	n	x	x
Cc1ccc(C(=O)Oc2oc(-c3ccco3)nc2C=Nc2ccc(Cl)cc2)cc1	n	2.2µM	n	n
CCOC(=O)N1CCN(C(=O)c2ccc(CS(=O)(=O)c3ccccc3OC)o2)CC1	n	n	n	n
